# Hit rate of the full screen: of about 69,000 compounds, about 8,600 (12%) showed an effect of 50% or more. Shown is part of a subset that was picked to be rich in strong results.
# System: Plasmodium berghei
# Experiment: Screen against P. berghei liver stage (PbLuc), transformed with Luciferase, at 10uM
# Type: functional, HepG2
# Conditions: tested at 10 uM
row,Compound,INHIBITION
1,COCCc1noc(CN2CCCC2Cn2cccn2)n1 (stereo not given),38.8%
2,CCC(=O)N(CC)C(c1cccnc1)c1ccc2c(c1)CCO2 (stereo not given),37.9%
3,CN(CC(=O)N1CCCC1c1noc(C2CC2)n1)Cc1ccccc1 (stereo not given),23.7%
4,N#CCCN(Cc1ccco1)C(=O)CN1CCCC1c1cccs1 (stereo not given),29.4%
5,CN1C[C@H]2CNC[C@@]2(C(=O)NC2CCN(c3ncccc3C#N)CC2)C1,36.6%
6,COCC(=O)N1CC[C@H]2C[C@H](C)O[C@@H]2C1,38.1%
7,CC(C)n1cnnc1CN(C)C(=O)c1ccccc1-n1cncn1,31.7%
8,NC(=O)CN1CCCC(Cc2ccc(N3CCOCC3)nn2)C1 (stereo not given),15.9%
9,Cc1oc(C(=O)O)cc1S(=O)(=O)Nc1ccccc1F,34.7%
10,C=C(C)CN1CCC(C(=O)c2cc(F)ccc2F)CC1,5.03%
11,O=S(=O)(c1ccc(F)cc1)N1CC[C@H]2[C@H]1CCN2c1ncccn1,2.4%
12,CCO[C@@H]1CCN(C(=O)c2cscn2)[C@@H]1Cc1cnn(C)c1,37.5%
13,CCCN1CCC(NC(=O)NCCc2nc(CC)c(C)s2)CC1,26.8%
14,CC(C)c1nc2c(n1C)CCN(Cc1nc(-c3ccco3)no1)C2,7.08%
15,Cc1noc(C(C)N2CCN(Cc3nnc(C4CC4)o3)CC2)n1 (stereo not given),-19.6%
16,O=C(c1ccccn1)N1CCc2c(nc(N3CCCC3)[nH]c2=O)C1,50%
17,COCC(=O)NC(CC(C)C)c1nc2cccnc2n1C (stereo not given),-0.232%
18,Cn1cc(NC(=O)N2CCC2c2ccccc2)ccc1=O (stereo not given),6.1%
19,CC(C)c1nc(CN2CCCC2Cn2cccn2)no1 (stereo not given),19.6%
20,CC(C)NC(=O)[C@H]1C[C@@H]2[C@@H](C1)OCCN2Cc1cnn(C)c1,-4.56%
21,Cn1ccc(C(=O)N2CCCC(Cc3cnc4ccccc4c3)C2)n1 (stereo not given),-0.371%
22,CCNC(=O)c1cccc(CNC(=O)c2cnc(C(C)(C)C)s2)c1,-6.94%
23,CC(C)NC(=O)CCNC(=O)CCc1cc(Cl)cs1,62.8%
24,O=C(c1cnc(-c2cccnc2)nc1)N1CCSCC1,51.9%
25,CN(C)C(=O)N1CC[C@@H](O)[C@@H]1Cc1cnn(C)c1,19.5%
26,CC(=O)N1CCCC(C(=O)N2CCN(c3cnn(C)c(=O)c3)CC2)C1 (stereo not given),16.6%
27,N#Cc1cccc(OCCN2CCCC2C(=O)NC2CC2)c1 (stereo not given),-3.21%

row,Compound,INHIBITION
1,CC(COc1ccc(F)cc1F)NC(=O)NCCN1CCOCC1 (stereo not given),-32.4%
2,CSCC(C)NS(=O)(=O)c1ccc(C)c(N(C)C)c1 (stereo not given),-37.7%
3,CCc1cnccc1C(=O)NC1CCN(C(=O)C2CCCCC2)CC1,38.7%
4,CC1CCN(S(=O)(=O)N2Cc3ccccc3C[C@H]2C(N)=O)CC1,43.2%
5,Cc1nc(C(=O)N2CCOC(c3nc(C(C)C)n[nH]3)C2)c[nH]1 (stereo not given),-16%
6,O=C(Cn1c(=O)n(Cc2ccco2)c2ncccc21)Nc1ccccn1,45.5%
7,CCC(CC)N1CCC(c2[nH]ncc2S(C)(=O)=O)C1 (stereo not given),-3.94%
8,Cc1nc(CN2CCN(C(C)c3nc(C(C)C)no3)CC2)oc1C (stereo not given),6.7%
9,CC(=O)N1CC2(CCNCC2)c2cc(C)ccc21,7.77%
10,NC(=O)C1CCN(C(=O)Cc2cnc(-c3c(Cl)cccc3Cl)s2)CC1,37.9%
11,CN(CC(=O)NC(C)(C)C)C(=O)C1CC(c2cccc(F)c2)=NO1 (stereo not given),-29.1%
12,CC(SCc1ccc(Br)c2cccnc12)C(N)=O (stereo not given),21.1%
13,CN(Cc1ccco1)C(=O)CN1C(=O)c2cc(Cl)c(Cl)cc2C1=O,39.2%
14,CCOC[C@]12COC[C@H]1CN(Cc1ccc(F)c(F)c1)C2,10.4%
15,O=C1CC(c2cccnc2)C2(CCN(S(=O)(=O)C3CC3)CC2)N1 (stereo not given),9.67%
16,Cc1ccc(NC2CCN(C(=O)COc3ccccc3)CC2)nn1,-29.7%
17,Cc1cc(-c2cnc(N3CCCCCC3)nc2-c2cccnc2C)on1,59.3%
18,CCCNc1cc(C(=O)N2CCOCC2)nc(C)n1,34.6%
19,CCn1c(SCC(=O)N2CCCC2)nc2cc(C)[nH]c2c1=O,40%
20,Cc1cc(C)n(CC2CCCN2C(=O)c2ccc3c(c2)OCCO3)n1 (stereo not given),15.2%
21,COCCOCCNC(=O)c1cccc(Cn2nc(C)cc2C)c1,26.6%
22,CCOc1ccc2cc(C(=O)N3CCn4c(CC)nnc4C3)[nH]c2c1,0.411%
23,CN(C)C(=O)CN1CCC2(CCCN(Cc3cccn3C)C2)C1=O (stereo not given),-10.2%
24,Cc1cc(N(C)CCCn2cccn2)nc(N)n1,75.2%
25,N#CC(NC(=O)CC(F)(F)F)c1ccsc1 (stereo not given),-3.68%
26,CN1CCCC(CNS(=O)(=O)N2CCc3ccccc3C2)C1 (stereo not given),57.8%
27,Cn1cc(CN2CCC3(CC2)CCN(C(=O)c2cscn2)CC3)cn1,34.4%

row,Compound,INHIBITION
1,CCOC(=O)CN1C(=O)CN(S(C)(=O)=O)CCC(OC)c2ccccc21 (stereo not given),54.8%
2,Cc1nc(C)n(C2CCCN(C(=O)COc3cccc(C#N)c3)C2)n1 (stereo not given),22.3%
3,CCc1cc(O)nc(C2CCCN2C(=O)COC)n1 (stereo not given),30.8%
4,Cn1cnc2c1C(COCC1CCOCC1)CN(Cc1ccccn1)C2 (stereo not given),36.9%
5,CC(=O)Nc1ncc(S(=O)(=O)Nc2ccc(C)cc2)s1,77.2%
6,CN(C)C(=O)[C@H]1C[C@H]2OCC[C@H]2N(Cc2ccc(F)cc2)C1,53.2%
7,Nc1nc2c(c3c1C(=O)NC3=O)CCC2,41.9%
8,CO[C@@H]1CO[C@@]2(CCCN(S(=O)(=O)c3ccccc3)C2)C1,40.4%
9,CCCN1CCN(c2nc(N)nc3c2nc(C)n3C)CC1,13.1%
10,COCC1CCCN(C(=O)c2ccc(NC(=O)CC(C)C)c(C)c2)C1 (stereo not given),4.97%
11,CCCn1ccnc1-c1nccn1CCN(C)C,34.1%
12,CC(C)=CCN1CCC2(CC1)c1ccccc1[C@@H](N1CCSCC1)[C@@H]2O,56.5%
13,CCN(Cc1ccccc1O)CC1(C)Cc2c(N)nc(N)nc2O1 (stereo not given),16.7%
14,COc1ccc(CNC(C)c2ccccc2Cl)c(OC)c1OC (stereo not given),48.3%
15,Cc1sc(C(=O)NS(C)(=O)=O)cc1-c1ccc(F)cc1,32.7%
16,Clc1ccccc1C1(c2ccnc(-c3ncccn3)n2)CCNCC1,33.5%
17,COc1ccnc(CN2CCCC(CCc3ccc(F)cc3)C2)c1OC (stereo not given),94.8%
18,Cc1ccc(C(=O)N2CCC3(CC2)CCN(Cc2ccccn2)C3=O)o1,52.2%
19,CCSc1ccc(C(C)NC(=O)CCS(C)(=O)=O)cc1 (stereo not given),2.91%
20,COc1c(C)cnc(CN(C)C2CCN(C3CCOCC3)CC2)c1C,7.24%
21,O=C(O)c1cc(-c2cncnc2)cc(S(=O)(=O)N2CCCCCC2)c1,-8%
22,Cn1cc(CN2CCCN(C(=O)c3cc[nH]n3)CC2)cn1,23.2%
23,CC(C)(C)n1cc(C#N)cc1NC(=O)CCNC(=O)c1ccco1,26.5%
24,CN(C)C(=O)CN1C[C@H]2CC[C@@H](C1)N(C/C=C/c1ccc(F)cc1)C2,52.5%
25,CCc1ccc(C(=O)N2CC[C@H](Oc3cccnc3C)[C@@H](O)CC2)cc1,78.2%
26,COc1ccccc1CN1C[C@@H]2CN(Cc3cccnc3)CCO[C@@H]2C1,20.1%
27,Cc1cccc(CN2CCOCC2c2[nH]ncc2C)n1 (stereo not given),31.9%

row,Compound,INHIBITION
1,CN(Cc1ccncc1)C1COC2(CCN(Cc3ccco3)CC2)C1 (stereo not given),59%
2,O=C(NC1CCN(c2cc(-n3ccnc3)ncn2)CC1)c1ccncc1,69.1%
3,Cc1n[nH]c(C)c1-c1cnc(CC2CCN(C(C)C)CC2)cn1,23.2%
4,Cc1nnc(CN2C[C@H](NC(=O)CC3CCCC3)[C@@H](C3CC3)C2)s1,64.7%
5,CCOC(=O)CC(C)Nc1nc(C(C)(C)C)nc2c1cnn2C (stereo not given),46.4%
6,Cc1ccc(-c2noc(CN3CCC(N4CCNC4=O)CC3)n2)cc1,86.8%
7,CCOc1cc(NC(=O)N2CCOC3(CCC3)C2)ccc1C,2.45%
8,CCN(CC1CCOCC1)C(=O)CCNC(=O)c1ccccc1F,32.2%
9,Cc1cccc(CN2CCCC3(CCN(CC(=O)N(C)C)C3=O)C2)n1 (stereo not given),27.6%
10,CC(=O)N1CCC(C(=O)N2CCCC(Cc3ccccn3)C2)CC1 (stereo not given),-6.92%
11,CN(c1ccncn1)C1CC2(CCN(C(=O)CCc3cccs3)C2)C1 (stereo not given),37.5%
12,CCS(=O)(=O)CCSc1cccc(C#N)c1,7.43%
13,Fc1cccc(CN2CCOCC3(CCN(C4CCOCC4)C3)C2)c1 (stereo not given),58.1%
14,Cn1cc(C[C@H]2[C@H](N3CCOCC3)CCN2C(=O)c2ccco2)cn1,17.1%
15,CNc1cc(C)nc(C2COCCN2CCc2ccc(F)cc2)n1 (stereo not given),19.6%
16,O=C(Cn1cccn1)N1CCC(c2nnc(-c3ccsc3)o2)CC1,23.55%
17,O=C(Nc1cnn(C2CCOCC2)c1)c1ccc2c(c1)OCO2,-38.6%
18,CS(=O)(=O)N[C@@H]1CCN(Cc2cccnc2)[C@H]1Cc1cccnc1,45.1%
19,O=C(c1coc(COc2cccc3cnccc23)n1)N1CCCCCC1,84.1%
20,COc1ccc(C(C)NS(=O)(=O)c2ccc3c(c2)CCC(=O)N3)cc1F (stereo not given),20.2%
21,O=C(Cn1c(=O)n(Cc2ccco2)c2ncccc21)NC1CCCC1,48.6%
22,O=C(CCC1CCCC1)NCc1nnc2ccccn12,76.4%
23,CCc1ccc(CNC(=O)NC(C)CN2CCOCC2)s1 (stereo not given),-3.95%
24,OC[C@H]1CCCN1c1nccc(-c2cncnc2C2CCCCC2)n1,64.9%

# Reference: ChEMBL document CHEMBL4513216, “Probing the Open Global Health Chemical Diversity Library for Multistage-Active Starting Points for Next-Generation Antimalarials” (ACS Infect Dis, 2020)
